Structures are written as SMILES. The whole screen tested about 48,000 compounds, of which about 13,000 (27%) showed an effect of 50% or more. This is one part of the list.

In the test the test system is Wolbachia pipientis. The test is described as follows: Anti-Wolbachia Cell-Based Screen. Format: functional. Set-up: scale not given: in the data most compounds retested in dose-response had high values. As to conditions: 5 µM.
As for `Cc1ncc(CN(C)C(=O)Nc2cccc(C(=O)N3CCOCC3)c2)s1`, the “Percent Effect” value was -6.788%.

`COc1ccc2nc(CNC(=O)C3CC4(CCNCC4)CN3C)[nH]c2c1` (stereo not drawn): the “Percent Effect” value is 101.4%. With `COC(=O)CCCn1ccnc1-c1ccc(OC)c(F)c1F`, the “Percent Effect” value is on record as -8.612%. The value for `Cc1cccnc1[C@]1(O)CC[C@H]2CN(Cc3cccc(Cl)c3Cl)C[C@H]21.O=C(O)CC(O)(CC(=O)O)C(=O)O` was 135.1%. Take `Cn1cc(CN2CC[C@@H]3[C@@H](CCC(=O)N3CCc3c[nH]cn3)C2)cn1`: the “Percent Effect” value came to 6.547%. The value for `Cn1c(=O)oc2ccc(NC(=O)N3CCOCC3)cc21` was 0.8661%; that for `CC(C)[C@@H]1CN(C(=O)NCc2ccco2)C[C@H]1NS(=O)(=O)N(C)C` was 8.904%. The value for `COc1c(CNCC(O)c2cccc(F)c2)c(C(C)C)nn1C` (stereo not drawn) was 6.756%; that for `CN(Cc1ccccc1)CC(O)Cn1cnc2ccsc2c1=O` (stereo not drawn) was -0.02665%.

Turning to `CN(C)C(=O)[C@H]1C[C@@H]2CCN(Cc3ccoc3)C[C@@H]2O1.O=C(O)C(F)(F)F`, the “Percent Effect” value turned out to be 113.2%. The value for `CCC[C@@H]1CN(C(=O)c2cc3ccccc3cc2O)C[C@H]1N(C)C` was 2.808%; that for `CC(C)NC(=O)[C@H]1C[C@@H]2[C@@H](C1)OCCN2Cc1cccs1.O=C(O)C(F)(F)F` was -8.796%; that for `Cn1cc(CN2CCc3nc4ccccc4c(=O)n3CC2)cn1` was 97.31%. The result for `COCC(=O)N1CCN(C(C)=O)C[C@@H]1C(=O)OC` reads 18.89%; that for `Cc1nc(C)n(CC2CCCCN2CCCS(=O)(=O)N(C)C)n1` (stereo not drawn), -10.86%.

As to `Cc1nc(CCN)cc(N(C)Cc2nc3ccc(F)cc3[nH]2)n1`, the “Percent Effect” value is on record as -5.934%.

With `Cc1cc(NS(=O)(=O)c2c[nH]c3ncccc23)no1`, the “Percent Effect” value is given as -5.183%. On to `Cc1ccc(CNCc2c(C)nn(C)c2N(C)C)cn1`, for which the “Percent Effect” value was -12.73%. On to `CC(=O)N1CCCC1c1nc(CN(C)C(=O)C(C)C)cc(N(C)C)n1` (stereo not drawn), for which the “Percent Effect” value is listed as 95.56%. Turning to `Cc1ccc(Oc2cc(CN)ccn2)cc1C.Cl`, the “Percent Effect” value was 95.86%. The value for `COc1ccc(-c2n[nH]cc2CN(C)Cc2ccoc2)c(F)c1` was 10.13%. The result for `COc1ccc(CNC[C@H]2COCc3nc4cc(F)ccc4n32)cc1` reads -1.545%; that for `CS(=O)(=O)N[C@H]1CN(C(=O)CCc2ccco2)C[C@@H]1C1CC1`, -12.24%; that for `CCOc1nnc(CN(C)C2CCCN(c3ccc(C)nn3)C2)s1` (stereo not drawn), 91.1%. With `O=C1CO[C@H](c2ccc(NS(=O)(=O)c3ccccc3)cc2)[C@@H](CO)N1`, the “Percent Effect” value was -4.896%. For `COc1c(C2CCCN2c2ncnc3sccc23)c(C)nn1C` (stereo not drawn), the “Percent Effect” value is listed as -10.8%. In the case of `CC(C)Sc1ccc(C(C)Nc2nc3c(cnn3C)c(=O)[nH]2)cc1` (stereo not drawn), the “Percent Effect” value is given as -4.166%. Turning to `O=C(O)C(F)(F)F.O=C(O)C(F)(F)F.c1cnc(N2CCCC3(CCN(c4ncccn4)C3)C2)nc1` (stereo not drawn), the “Percent Effect” value was found to be 103.8%. For the molecule `CN(Cc1csc(-c2cccs2)n1)Cc1cccnc1N`, the “Percent Effect” value is 16.69%. The result for `CCn1cnnc1CNC(=O)N1CCN(c2ccc(OC)cc2)CC1` reads 88.94%; that for `CCOc1cc(C(=O)NS(=O)(=O)c2cccc(C#N)c2)ccc1OC`, 121%. Regarding `CCOC(=O)C1CCN(C(=O)Cc2c(C)nc(C)[nH]c2=O)CC1`, the “Percent Effect” value is reported as 4.435%. `CCC1CN(CC(=O)N2CCN(C(C)=O)CC2)CCN1CCOC` (stereo not drawn): the “Percent Effect” value is 107.2%. The result for `Cc1cc(F)ccc1N1CCCC(NC(=O)CCc2ccncc2)C1` (stereo not drawn) reads 111.2%; that for `CN(C)CC1(O)CCN(C(=O)Cc2ccc3ccccc3c2)C1` (stereo not drawn), 131.3%. As to `O=c1oc(-c2ccc(F)cc2)nn1CN1CCN(C2CCCC2)CC1`, the “Percent Effect” value is -7.879%.

In the case of `Cc1ncsc1C(=O)NCCn1nc2ccccn2c1=O`, the “Percent Effect” value is reported as -10.37%.

As for `O=S(=O)(c1cc(F)ccc1F)n1cc(Cl)cn1`, the “Percent Effect” value turned out to be 95.85%. The result for `CN(CC1Cc2ccccc2CN1C)C(=O)CSc1ccccn1` (stereo not drawn) reads 0.2013%; that for `Cc1nn(CCO)c(C)c1CNC1CCc2c(F)cccc21` (stereo not drawn), 1.037%; that for `Cn1nc(CNC(=O)c2cccc(C(F)(F)F)c2)c2c1CCOC2`, 111.4%. The result for `CN1CC(c2ccccc2)CC12CCN(C(=O)c1ccncc1)CC2` (stereo not drawn) reads -13.44%; that for `Cc1cc(C)cc(N(C)S(=O)(=O)c2cc3c(c(C(=O)O)c2)OCCO3)c1`, -3.92%; that for `Cc1nn(C)c(N(C)C)c1CNCc1ccc(Cn2cccn2)cc1`, 10.8%. With `Cc1nc(NC(=O)OC(C)(C)C)sc1C(=O)O`, the “Percent Effect” value is recorded as 0.0995%. The value for `Cc1nnc(NCc2ccc(Cl)cc2)o1` was -6.045%. For `CCc1nnc2n1CCN(C(=O)COCCc1ccccc1)C2`, the “Percent Effect” value was found to be -3.602%. Consider `Cc1cc(-n2cccn2)ccc1CN1CCC(O)(CN2CCCCC2)C1` (stereo not drawn), for which the “Percent Effect” value was found to be -16.49%. With `Cc1n[nH]c(C2CN(C(=O)c3ccn(C)c(=O)c3)CCO2)n1` (stereo not drawn), the “Percent Effect” value was 0.6849%. The result for `CC(NC(=O)COc1nc(C(C)(C)C)no1)c1ccco1` (stereo not drawn) reads 8.75%; that for `COCC(=O)N1CCC2(CC1)COC(COCc1ccccn1)C2.O=C(O)C(F)(F)F` (stereo not drawn), -3.538%; that for `Cc1nnc(NC(=O)CN(C)CC2CCCN2c2cccnn2)s1` (stereo not drawn), -3.874%. `Cc1ccc2c(c1)c(CNC(=O)C1CCN(C(C)C)CC1)nn2C`: the “Percent Effect” value is on record as -24.27%. The result for `NC(=O)c1ccc(NC(=O)N2CCN(c3cccs3)CC2)c(F)c1` reads -5.895%. On to `CC(=O)N1CCC(N[C@@H]2CO[C@H](CNC(=O)c3cccs3)[C@H]2O)CC1`, for which the “Percent Effect” value is given as 1.318%.

Take `O=C(O)C1c2nc[nH]c2CCN1Cc1cc(-c2ccccc2)no1` (stereo not drawn): the “Percent Effect” value came to -8.907%. As for `CNC(=O)CN1C(=O)CN(C(=O)COC)CCC(OC)c2ccccc21` (stereo not drawn), the “Percent Effect” value was found to be 121.9%. Consider `O=C1CCCN1c1cccc(CNCc2cc(F)ccc2F)c1`, for which the “Percent Effect” value is reported as -5.013%.

Turning to `CN(Cc1ccc(F)cc1)CC1(O)CCN(C(=O)c2ccncc2)C1` (stereo not drawn), the “Percent Effect” value was determined as 120.1%.

Regarding `CC(C)COc1ccccc1CN(C)C(=O)c1cc(=O)[nH]c(=O)[nH]1`, the “Percent Effect” value amounted to -33.98%. `CCn1cc(CN2CCC(NS(C)(=O)=O)CC2)cc1C#N`: the “Percent Effect” value is listed as -7.298%. The result for `O=C(C1CCC1)N1CCC(=O)N(C2CC2)Cc2cc(F)ccc21` reads 89.78%; that for `O=C(c1ccccc1-n1cccn1)N1CCC(Nc2cccnn2)CC1`, 157.4%.

Turning to `O=C(NC1CCCCC1)N1C[C@@H]2OCCN(C(=O)c3ccco3)[C@@H]2C1`, the “Percent Effect” value was determined as 2.504%. Consider `Cc1nc2n(n1)CC(NCc1nc3ccccc3o1)CC2` (stereo not drawn), for which the “Percent Effect” value turned out to be 12.54%. The value for `CC(C)S(=O)(=O)C(C)C(=O)NCc1ccccc1OCc1ccccc1` (stereo not drawn) was 96.24%; that for `COc1cccc(CN2CCCCCC2c2cccs2)c1OC` (stereo not drawn) was 128.6%; that for `O=C(CCO)N[C@H]1CN(CC2CCC2)C[C@@H]1c1ccccc1` was 4.649%. With `Cc1nc2n(n1)CC(NCCc1cccs1)CC2` (stereo not drawn), the “Percent Effect” value came out at 7.216%. The result for `COCC(=O)N1CCCN(Cc2c(C)nc3ccc(Cl)cn23)CC1` reads -0.9556%; that for `CCS(=O)(=O)N1CC[C@H]2O[C@@H](c3nnc(C)o3)CC[C@H]21`, -3.387%. For the molecule `CCc1ncc(C(=O)NCCNc2ncnc3sccc23)s1`, the “Percent Effect” value is -14.73%. With `CN1CCN(C(=O)c2cccc(CN3CCOCC3)c2)CC1`, the “Percent Effect” value turned out to be 132.9%. The value for `O=C(NCc1cccc(F)c1)Nc1ccn(CCN2CCOCC2)n1` was -19.73%; that for `Cc1c(C(=O)N[C@H]2CN(CCS(C)(=O)=O)C[C@@H]2C2CC2)cnn1C` was 4.067%; that for `Cc1nc(Cc2ccccc2)nc2sc(C(=O)O)c(C)c12` was 95.86%.

In the case of `Cc1ccsc1CN(C)Cn1nccc1-c1cccnc1`, the “Percent Effect” value is 34.48%. For the molecule `CC(C)(CNc1ccc2ccc(F)cc2n1)NS(C)(=O)=O`, the “Percent Effect” value was -16.93%. The result for `Cc1cc(C)c(C#N)c(N2CCC(Cc3ccccc3)CC2)n1` reads -43.81%. For `CCOCC(=O)N1CCC2(CC1)COC(COCc1ccccn1)C2.O=C(O)C(F)(F)F` (stereo not drawn), the “Percent Effect” value was -4.838%. The value for `COc1cc(NCc2ncc[nH]2)ccc1Br` was 2.622%; that for `CCc1ncnc2c1CCN(C(=O)Cc1ccccn1)CC2` was -1.286%; that for `COc1ccc(CC(=O)N2CCN(c3nccn3C)CC2)cc1.Cl` was 92.57%.

For `O=C(CCC1CCCO1)NS(=O)(=O)c1ccc(Cl)cc1` (stereo not drawn), the “Percent Effect” value is on record as -0.06204%.

`CC(C)COCC1CN(Cc2cnn(C)c2)Cc2ncn(C)c21` (stereo not drawn): the “Percent Effect” value came to 123.1%. For the molecule `Cc1noc(C)c1CCCNC(=O)Nc1ccc2c(c1)CC(=O)N2`, the “Percent Effect” value is given as -4.957%. The value for `CCc1nc(CN(C)C2CCN(CCn3cccn3)C2)no1` (stereo not drawn) was 113.6%; that for `CCC(Nc1nnnn1-c1ccccc1)C(=O)NCc1ccsc1` (stereo not drawn) was 4.065%. The value for `O=C(Cc1cccc(F)c1F)N1CCOC(c2cccc(O)c2)C1` (stereo not drawn) was -10.07%.

Consider `CCc1nc(N2CCN(CCOC)CC2)c2cnn(C)c2n1`, for which the “Percent Effect” value was 1.381%. The result for `Cc1cc(CN(C)Cc2cc3c(cc2OC(F)F)OCO3)on1` reads -6.74%; that for `Cc1cc(C(=O)N2C[C@@H]3CCCO[C@@H]3[C@H](N3CCOCC3)C2)c(C)[nH]1`, 5.404%. For `OCC1(O)CCCN(Cc2nnc(-c3ccccc3)o2)CC1` (stereo not drawn), the “Percent Effect” value was found to be 97.17%. In the case of `CCN1C[C@@H]2CN(S(=O)(=O)c3cccs3)C[C@@H]2C1=O`, the “Percent Effect” value is reported as -17.06%. The result for `CNc1ncc(CN(C)Cc2cc(O)c3cc(C)cc(C)c3n2)cn1` reads 2.553%. As to `CC(C)N1CCCCC1c1nc(N(C)C)ncc1I.Cl` (stereo not drawn), the “Percent Effect” value came to 76.51%.

Take `Cc1nn(C)c2nc(NC3CCNCC3)sc12`: the “Percent Effect” value was 10.32%. On to `COC1CCCN(C2CCN(c3cccc(-c4csc(C)n4)c3)CC2)C1` (stereo not drawn), for which the “Percent Effect” value is 10.88%.

Take `CC(C)Oc1ncc(C(=O)N2CCc3ccc(O)cc3C2)cc1Cl`: the “Percent Effect” value was determined as -26.56%. The result for `N#Cc1ccccc1C(=O)Nc1cccc(CN2CCC(CO)CC2)c1` reads 103.3%; that for `CC(C)n1ccnc1C1CCCN(c2ncccc2C(N)=O)C1` (stereo not drawn), 2.955%. Regarding `COCc1nc(N(C)CCSc2ccccc2)c2cnn(C)c2n1`, the “Percent Effect” value was found to be -20.02%.

In the case of `COC(=O)c1ccc(N2CCN(CCC#N)C(C)C2)cc1` (stereo not drawn), the “Percent Effect” value is given as 9.254%.

These data come from ChEMBL document CHEMBL3988442, “University of Dundee, Small-Polar-MMV Screening Library” (2021).
